Screens (PubChem)
Rows were chosen to be rich in hits. Some 1.3% of all compounds tested hit in one or more screens of this group.
Pin1 inh = human Pin1 inhibition. Q13526. Pin1 FP peptide displacement, HiFluor488, 10 min. Potency, µM (titrated, usually from 115 µM), for the others: top-dose activity, negative = inhibition, usual class: inhibitors. actives 0.009% (n = 390,000). AID 504891; active = well fitted inhibition curve with a large enough effect in the polarisation, with a control signal flat, not every such curve was filed as active; inconclusive = small, poorly fitted or top-dose-only effect, or effect the other way, or a change in a side signal; inactive = no such curve, though single readings can be large or run the other way; the % refers to the polarisation; note: potency is the fitted concentration of half-maximal effect
Target sequence (Q13526 whole entry, looked up): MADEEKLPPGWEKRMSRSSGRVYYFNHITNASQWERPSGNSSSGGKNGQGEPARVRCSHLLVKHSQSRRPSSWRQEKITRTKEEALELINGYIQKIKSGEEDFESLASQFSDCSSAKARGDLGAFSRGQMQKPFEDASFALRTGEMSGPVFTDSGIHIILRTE
GALK inhibitor = inhibitors of human galactokinase; AID 1868; Potency, µM (doses to about 57.5 µM), inactives show top-dose activity change, negative = inhibition, usual class: inhibitors; P51570; actives 0.007% (n = 270,000); Purified GALK, Kinase-Glo residual ATP luminescence; note: potency is the fitted concentration of half-maximal effect
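Galactose (100 uM) and ATP (35 uM) were turned over by 5 nM GALK for 1 h at RT. Kinase-Glo Plus then converted the remaining ATP into a luminescent signal.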
TrxR1 substrate = rat thioredoxin reductase 1 substrate activity | O89049 | purified TrxR1 substrate turnover, NADPH consumption readout | Potency, µM (highest dose often 114 µM), for the others: at the highest dose activity change, negative = substrate turnover | actives 0.01% (n = 390,000); note: potency is the fitted concentration of half-maximal effect; nearly all actives have a fitted effect of over 50% in size
Target sequence (O89049 whole entry, looked up): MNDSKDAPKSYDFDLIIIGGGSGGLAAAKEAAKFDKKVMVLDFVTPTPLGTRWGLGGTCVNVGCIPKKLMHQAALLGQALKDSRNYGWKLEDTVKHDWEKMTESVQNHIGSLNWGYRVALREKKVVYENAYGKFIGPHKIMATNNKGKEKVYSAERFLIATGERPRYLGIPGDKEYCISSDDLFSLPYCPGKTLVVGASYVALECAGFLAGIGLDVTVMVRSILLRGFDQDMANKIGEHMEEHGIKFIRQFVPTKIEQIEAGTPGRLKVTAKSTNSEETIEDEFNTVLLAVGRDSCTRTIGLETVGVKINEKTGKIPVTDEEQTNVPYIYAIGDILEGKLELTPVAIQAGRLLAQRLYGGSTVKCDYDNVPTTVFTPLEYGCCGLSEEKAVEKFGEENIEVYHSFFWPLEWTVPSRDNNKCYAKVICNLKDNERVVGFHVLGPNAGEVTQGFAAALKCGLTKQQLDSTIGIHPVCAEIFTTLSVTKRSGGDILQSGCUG
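Rat TrxR1, dispensed at 90 nM, was prereduced with 400 uM NADPH (final) for 5 min at ~22 deg C, then incubated with compound 15 min before 400 uM selenite. A first-read NADPH fluorescence drop versus no-compound background flagged substrates.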
rTrxR1 inhibitor = blocks rat thioredoxin reductase 1. Potency, µM (series often up to 114 µM), inactives show top-dose activity change, negative = inhibition, most hits filed as inhibitors. AID 588453. O89049. recombinant rTrxR1, NADPH fluorescence consumption, selenite substrate. actives 1% (n = 390,000); note: potency is the fitted concentration of half-maximal effect; nearly all actives have a fitted effect of over 65% in size
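Rat TrxR1 (90 nM in the dispensed reagent) was pre-reduced with 400 uM NADPH for 5 min at room temperature, then incubated with compound for 15 min. After 400 uM selenite was added, NADPH fluorescence (Ex 340/Em 450 nm) was followed for 8 min.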
Giardia killer = Giardia lamblia killing | activity change, % at 7.66 µM, hits read low | actives 0.15% (n = 340,000) | AID 540267 | Giardia lamblia trophozoite viability; in the data active = activity change below about -80%; inconclusive = between about -30% and that limit;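 note: parasites exposed to compound for two days anaerobically before the ATP read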
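Giardia lamblia trophozoites (100 cells/well) were incubated with compounds for 48 h at 37 deg C under anaerobic conditions. Viability was read as ATP content by one-step luminescence after 15-30 min at room temperature.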
GCN5L2 inh = inhibitors of human GCN5L2 histone acetyltransferase; actives 0.21% (n = 390,000); GCN5L2 HAT assay, ThioGlo1 CoA-SH fluorescence; AID 504327; Potency, µM (highest dose often 58.9 µM), for the others: at the highest dose activity change, negative = inhibition, usual class: inhibitors; Q92830; note: potency is the fitted concentration of half-maximal effect
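qHTS, 1536-well. 20nM enzyme, pH 7.5 HEPES/EDTA/Tween-20 buffer; 15 min compound preinc., RT. Start: 75uM H3(1-25), 70uM AcCoA, 50uM ThioGlo1. Read Ex340/Em540 at t=0 (autofluorescence flag) and t=20 min.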
An asterisk follows results filed as active; u = inconclusive; x = no result shown; [ ] = remark or other dose. Unless noted, calls come from the whole dose curve; as a rule, active = well fitted curve in the direction sought with a large enough effect; inconclusive = small, poorly fitted or top-dose-only effect, or another doubt; inactive = no such curve, though single readings can be large; an effect the other way counts as inactive or inconclusive. % is set by controls: 0 for no effect and ±100 for the full control effect.

SMILES | Pin1 inh | GALK inhibitor | TrxR1 substrate | rTrxR1 inhibitor | Giardia killer | GCN5L2 inh
O=C(N/N=C/C=C/c1ccco1)c1cccnc1 | u | -2% | -12% | 5.6µM* | 10 | -3%
COc1ccc(C2Nc3ccccc3C(=O)N2CCO)cc1COc1ccc(NC(C)=O)cc1 (stereo not given) | -3% | x | x | x | x | x
COc1ccccc1[C@@H]1C(c2cccc(Cl)c2)=NN(c2ccccc2)[C@H]1C(=O)N1CCOC1=O | 12% | x | 83%[57.1 µM] | 81%[57.1 µM] | -6 | 20µM*
CCOc1c(Br)cc(C2C=C(C(=O)O)Nc3ncnn32)cc1OC (stereo not given) | 0% | x | -4% | 2% | x | -9%
Cc1c(C(=O)Nc2ccc(Br)cc2)cnn1C | 3% | 1% | -10% | -17% | -7 | -2%
COc1nn(C(C)C(=O)N2N=C(C(F)F)CC2(O)C(F)F)cc1[N+](=O)[O-] (stereo not given) | -11% | 0% | 2% | 5% | -82* | 1%
Cc1ccc(C)c(CNC(=O)c2ccc3c(c2)nc2n3CCCCC2)c1 | 2% | x | 3%[57.1 µM] | 17%[57.1 µM] | x | -2%
CCC(c1nnc(SCc2nc3ccccc3s2)n1Cc1ccccc1)N(C)C (stereo not given) | 17% | 2% | 6% | -1%[57.1 µM] | -13 | -2%
O=C(c1ccccc1F)N1c2nc(-c3ccco3)nn2C2(CCCCC2)[C@@H]2CCCC[C@@H]21 | 30% | x | -3% | 25µM* | x | -17%
O=S1(=O)N=C(Oc2ccccc2-c2ccccc2)c2ccccc21 | -6% | x | x | x | x | x
CC1CCN(S(=O)(=O)c2ccc3c(c2)c(=O)c(C(=O)NCCc2ccccc2)cn3C)CC1 | 12% | x | -8% | 13% | x | -2%
CCc1ncnc2cc(OC)c(OC)cc12 | x | x | x | x | x | -16%
Cc1c(Cl)cccc1-c1ccc(C(=O)Nc2ccc(F)cc2)o1 | 12% | x | -8% | -17% | x | -5%
CC(=O)Nc1ccc(NC(=S)NC(=O)/C=C/c2ccco2)cc1 | -18% | -2% | 2% | 40µM* | 13 | -10%
CCOc1ccc2[nH]c(=O)c(CN(Cc3nnnn3Cc3ccco3)C3CCCCC3)cc2c1 | 29% | -5% | 4% | u | 0 | u
Cc1nc2scc(-c3ccco3)c2c(=O)n1/N=C/N(C)C | 26% | -3% | 11% | 32µM* | -1 | 3%
COc1cc(C(C2C(=O)CC(C)(C)CC2=O)C2C(=O)CC(C)(C)CC2=O)ccc1O | -8% | 2% | 4% | 14µM* | 3 | 13%
Cc1cccc(C(=O)Nc2ccc(OCc3cc(=O)n4ccsc4n3)cc2)c1 | -5% | x | u | -23% | x | 2%
O=S(=O)(c1ccc2c(c1)OCCO2)N1CCN(S(=O)(=O)c2ccccc2Cl)CC1 | -15% | x | x | x | x | x
COc1cccc2c1C(=O)C=C(C)C2=O | -2% | -4% | 16%[57.1 µM] | 21%[57.1 µM] | -3 | -2%
CCN(CC)c1ccc2c(C)c(Cl)c(=O)oc2c1 | u | -1% | 46% | -15% | 2 | -3%
CCOC(=O)c1cc(C)sc1/N=C/C1C(=O)CCCC1=O | 4% | 0% | -13% | -22% | 21 | -2%
CC(C)[C@H](NC(=O)OCc1ccccc1)C(=O)NC(C=O)Cc1ccccc1 (stereo not given in full) | -6% | x | 9% | 14% | -29 | 0%
O=C(COC(=O)CCS(=O)(=O)c1ccccc1)Nc1ccccc1 | -8% | x | -2% | 45µM* | -4 | -4%
Cc1ccc2onc(CC(=O)N(C)c3ccccc3)c2c1 | u | x | 9%[11.4 µM] | 3% | x | -9%
SMILES | Pin1 inh | GALK inhibitor | TrxR1 substrate | rTrxR1 inhibitor | Giardia killer | GCN5L2 inh
CN1C2CC(OC(=O)C(CO)c3ccccc3)C[C@@H]1[C@H]1OC21 (stereo not given in full) | x | x | x | x | x | 1%
O=c1cc(Br)c(O)c(Br)cc1Br | u | x | -3% | 3.2µM* | -9 | x
Cc1c(S(=O)(=O)c2ccccn2)c(N)n(Cc2ccccc2Cl)c1C | u | x | 8%[57.1 µM] | u | 16 | 0%
O=C1/C(=C/c2ccc(O)c(O)c2)SC(=S)N1Nc1ccccc1 | 98% | -3% | -5% | -2% | 17 | -29%
O=c1c2ccccc2sn1-c1nccs1 | 3% | -2% | -3%[57.1 µM] | 41%[57.1 µM] | -12 | 3.2µM*
Cc1cc(C(=O)COc2cccnc2[N+](=O)[O-])c(C)n1Cc1cccs1 | 9% | -1% | -5%[57.1 µM] | 13%[57.1 µM] | -94* | -1%
CCOC(=O)c1ccc(NC(=O)c2c(NCc3cccs3)sc3c2CCCCC3)cc1 | u | x | -8%[57.1 µM] | u | x | 22µM*
CCOc1c(Cl)cc(CNc2ccc(N3CCCC3)cc2)cc1OC | -1% | 0% | -9% | 13µM* | -17 | -9%
Cc1ccc2[nH]c(=O)c(CN(Cc3ccco3)S(=O)(=O)c3c(C)ccc4nsnc34)cc2c1 | -1% | 0% | 13% | 28µM* | 3 | -11%
Cc1cc(Cl)ccc1OCC(=O)N(Cc1ccco1)c1c(N)n(Cc2ccccc2)c(=O)[nH]c1=O | 19% | x | -3% | 50µM* | 8 | x
Cc1nnc(NC(=O)CSc2ccc(-c3ccco3)nn2)s1 | u | -1% | 10% | 18µM* | -3 | u
CCN(CC(=O)Nc1ccc(Br)cc1)CC(=O)Nc1cc(C)on1 | -2% | x | -8% | -35% | 13 | -3%
O=[N+]([O-])C(/C=C(\Cl)[N+](=O)[O-])=C(N1CCCCC1)N1CCCCC1 | 44% | -2% | -19% | 20µM* | -82* | -12%
O=C(CCl)N(C/C=C/c1ccccc1)c1ccc2c(c1)OCCO2 | -3% | 1% | 1%[57.1 µM] | 7.9µM* | 16 | -7%
CC1(C)CC(=O)C2=C(C1)OC(N)=C(C#N)[C@@H]2c1ccccc1[N+](=O)[O-] | u | 5% | 12% | 20µM* | -11 | -9%
CCOC(=O)c1oc2ccccc2c1NC(=O)CCl | -3% | 3% | -10% | 22µM* | 6 | 2%
